# Source: PubChem BioAssay
# Several values for one entry are separate records, joined by “and”; a condition that tells them apart may be missing. Equal values may be shown once. Activity calls are given as the source filed them. Unless noted, no stated cut-off is given here; in the data, active means inhibition above about 80%; inactive means the rest.
# Columns and labels:
# [1] = sensitizers of A549 cells to miR-34 induction, primary screen, imaging, A549 dox-inducible miR-34, nuclei and caspase counts (AID 1347080;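 active means compounds whose cell count with miR-34 switched on is under 0.7 times the count with it off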); conditions: A549 miR-34 inducible, Hoechst nuclei count, 48 h
# [2] = survival rescue of mitochondrial mutant cells in low glucose, primary screen, MELAS cybrids, Rieske KO mouse fibroblasts, CellTiter-Glo (AID 1508586;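 active means mean z-score across replicates of 1.96 or higher in either the MELAS or the Rieske mutant cell line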;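 further: z relative to plate mean and SD of compound and empty wells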)
# [3] = LFS_MB_P medulloblastoma growth inhibition, cell-based, chromothripsis tumors, cisplatin or BGB combos (AID 1671449); conditions: LFS_MB_P medulloblastoma cells;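 further: cells exposed for 96 hours; 0% = vehicle DMSO and 100% = killing by high DMSO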
# [4] = HDN33 neuroblastoma growth inhibition, cell-based, chromothripsis tumors, cisplatin or BGB combos (AID 1671450); conditions: HDN33 neuroblastoma cells, stronger effect = higher value;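 further: cells exposed to compound for four days; 0% = vehicle DMSO and 100% = cell killing by high DMSO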
# [5] = ICB984 medulloblastoma cell growth inhibition, synergistic combos for chromothripsis tumors, cisplatin or BGB combos (AID 1671451; call rule not given here;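 further: cells exposed for 96 hours before readout; 0% = vehicle DMSO and 100% = killing by high DMSO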); conditions: ICB984 medulloblastoma cells, drug combinations, stronger effect = higher value
# [6] = LFS_MB_1R medulloblastoma cell growth inhibition, synergistic combos for chromothripsis tumors, cisplatin or BGB combos (AID 1671452); conditions: LFS_MB_1R medulloblastoma cells, stronger effect = higher value;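 further: cells exposed for 96 hours before readout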
# [7] = HTB85 osteosarcoma cell growth inhibition, synergistic combos for chromothripsis tumors, BGB or cisplatin IC20 combos (AID 1671453); conditions: HTB85 osteosarcoma cells, drug combinations, stronger effect = higher value;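 further: cells exposed for 96 hours before readout; 0% = vehicle DMSO and 100% = high DMSO killing control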
# [8] = CRL2098 osteosarcoma cell growth inhibition, synergistic combos for chromothripsis tumors, BGB or cisplatin IC20 combos (AID 1671454); conditions: CRL2098 osteosarcoma cells, drug combinations, stronger effect = higher value;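 further: cells exposed for 96 h before readout; 0% = vehicle DMSO and 100% = killing by high DMSO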
# [9] = HD-MB03 medulloblastoma cell growth inhibition, synergistic combos for chromothripsis tumors, BGB or cisplatin IC20 combos (AID 1671455; in the data active means inhibition above about 83%;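 further: 0% = vehicle DMSO and 100% = high DMSO as cytotoxic control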); conditions: HD-MB03 medulloblastoma cells, stronger effect = higher value
# [10] = UWB1.289 ovarian carcinoma cell growth inhibition, synergistic combos for chromothripsis tumors, BGB or cisplatin combos (AID 1671456); conditions: UWB1.289 ovarian carcinoma cells, stronger effect = higher value;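 further: cells exposed to compound for four days; 0% = vehicle DMSO and 100% = killing by high DMSO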
# [11] = LFS_MB_2R medulloblastoma cell growth inhibition, synergistic combos for chromothripsis tumors, cisplatin combos (AID 1671457); conditions: LFS_MB_2R medulloblastoma cells, stronger effect = higher value;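 further: cells exposed to compound for four days before readout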
# [12] = MDA-MB-436 breast carcinoma cell growth inhibition, synergistic combos for chromothripsis tumors, BGB or cisplatin combos (AID 1671458; call rule not given here;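 further: cells exposed for 96 hours; 0% = vehicle DMSO and 100% = killing by high DMSO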); conditions: MDA-MB-436 breast carcinoma growth inhibition, drug combinations, stronger effect = higher value
# [13] = UWB1.289_BRCA1 ovarian cancer growth, cell-based, BGB or cisplatin combinations (AID 1671459); conditions: UWB1.289 BRCA1 ovarian carcinoma, drug combinations, stronger effect = higher value
# [14] = human astrocyte viability loss, single and combined drugs, cytotoxicity control for chromothriptic childhood tumor combination screen, cell-based, BGB or cisplatin IC20 combos (AID 1671460); conditions: Human astrocytes, drug combinations, stronger effect = higher value;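 further: cells exposed to compounds for 96 hours before viability readout; 0% = vehicle and 100% = killing control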
# [15] = growth inhibition of BT084 medulloblastoma cells, cell-based, ICGC_MB145, cisplatin and BGB IC40 combos (AID 1671461); conditions: drug combinations, stronger effect = higher value;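 further: cells exposed to drugs for 96 hours; 0% = vehicle DMSO and 100% = high DMSO full killing control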
# [16] = growth inhibition of RCMB18 medulloblastoma cells, cell-based, cisplatin and BGB IC40 combos (AID 1671462); conditions: stronger effect = higher value;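 further: cells exposed to compound for four days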
# [17] = growth inhibition of CRL1545 osteosarcoma cells, cell-based, cisplatin and BGB IC20 combos (AID 1671464); conditions: stronger effect = higher value;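 further: cells exposed to compound for 96 hours before readout; 0% = vehicle DMSO and 100% = high DMSO killing control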
# [18] = hESC survival regulators, cell-based (AID 493140; call rule not given here;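 further: cells exposed to compounds for four days before counting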); conditions: human embryonic stem cell survival screen; stronger effect = higher value
# [19] = liver-stage malaria parasite growth inhibition, primary screen, cell-based, HepG2, luciferase luminescence, HepG2 viability (AID 624349; in the data active means parasite load remaining mostly below about 12%, no sharp cut-off; inactive means mostly above about 10%;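 further: 100% = mean of DMSO negative control wells on the same plate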); conditions: P. berghei liver stage in HepG2, luciferase luminescence, concentration not given here; parasite load remaining: stronger effect = lower value; viability: measured here: HepG2 viability without parasites
# [20] = stronger effect = lower value, cell number ratio, induced over uninduced
# [21] = measured here: relative caspase fold change +Dox/-Dox
# [22] = measured here: total cells with miR-34 induction, stronger effect = lower value
# [23] = measured here: total cells without miR-34 induction
# [24] = MELAS cybrid survival, CellTiter-Glo 48 h, stronger effect = higher value
# [25] = Rieske KO mouse fibroblast survival, CellTiter-Glo 72 h
# [26] = measured here: combination with BGB IC40, at 0.05 µM
# [27] = measured here: with BGB IC20 combination, at 0.5 µM
# [28] = measured here: with cisplatin IC20 combination, at 0.5 µM
# [29] = measured here: combination with cisplatin, at 0.5 µM
# [30] = measured here: combination with cisplatin, at 5 µM
smiles,measurement,setting,value
CC(C)(C#N)c1ccc(N2C(=O)OCc3cnc4ccc(-c5cnc6ccccc6c5)cc4c32)cc1,fold change,[1]; [20],0.956 (inactive)
same,fold change,[1]; [21],0.673
same,cell count,[1]; [22],2510
same,cell count,[1]; [23],2620
same,z-score,[2]; [24],3.99 (active)
same,z-score,[2]; [25],2.98
same,inhibition,"[3]; at 0.5 µM, stronger effect = higher value",-21.4% (inactive)
same,inhibition,"[3]; measured here: combination with BGB IC20, at 0.005 µM",-11.2%
same,inhibition,"[3]; measured here: combination with BGB IC40, at 0.005 µM",-17%
same,inhibition,[3]; [26],-37.9%
same,inhibition,"[3]; measured here: combination with cisplatin, at 0.5 µM, stronger effect = higher value",-37.5%
same,inhibition,"[3]; measured here: combination with cisplatin, at 5 µM, stronger effect = higher value",-27.3%
same,inhibition,"[4]; BGB combo, at 5 µM",20.7%
same,inhibition,[4]; at 0.5 µM,3.13% (inactive)
same,inhibition,"[4]; cisplatin combo, at 5 µM",12.1%
same,inhibition,[4]; [27],34.2%
same,inhibition,[4]; [28],-10.9%
same,inhibition,"[4]; single agent, at 5 µM",52.2%
same,inhibition,"[5]; BGB IC20 combo, at 0.005 µM",-18.4%
same,inhibition,"[5]; BGB IC40 combo, at 0.005 µM",-8.9%
same,inhibition,"[5]; BGB IC40 combo, at 0.05 µM",30.5%
same,inhibition,[5]; at 0.5 µM,-29.7% (inactive)
same,inhibition,"[5]; cisplatin combo, at 0.05 µM",28.5%
same,inhibition,"[5]; cisplatin combo, at 0.5 µM",-15.5%
same,inhibition,"[5]; cisplatin combo, at 5 µM",-36.2%
same,inhibition,"[5]; measured here: 5 uM single agent, at 5 µM",-21.9%
same,inhibition,[6]; at 0.5 µM,-13.4% (inactive)
same,inhibition,[6]; [26],-7.9%
same,inhibition,[6]; [29],-39.8%
same,inhibition,[6]; [30],24%
same,inhibition,[7]; at 0.5 µM,3.37% (inactive)
same,inhibition,"[7]; measured here: with BGB IC20, at 0.5 µM",2.55%
same,inhibition,"[7]; measured here: with BGB IC20, at 5 µM",14.5%
same,inhibition,"[7]; measured here: with cisplatin IC20, at 0.5 µM",-23.6%
same,inhibition,"[7]; measured here: with cisplatin IC20, at 5 µM",28.2%
same,inhibition,"[7]; single agent, at 5 µM",-10.2%
same,inhibition,[8]; at 0.5 µM,-42.5% (inactive)
same,inhibition,"[8]; measured here: combination with BGB at IC20, at 0.5 µM",-42.2%
same,inhibition,"[8]; measured here: combination with cisplatin at IC20, at 0.5 µM",-56.5%
same,inhibition,[9]; at 0.5 µM,-11.6% (inactive)
same,inhibition,"[9]; measured here: combo with BGB at IC20, at 0.5 µM",-14.5%
same,inhibition,"[9]; measured here: combo with cisplatin at IC20, at 0.5 µM",-8.16%
same,inhibition,[10]; at 0.5 µM,5.6% (inactive)
same,inhibition,"[10]; measured here: inhibition with BGB combination, at 0.05 µM",-17%
same,inhibition,"[10]; measured here: inhibition with cisplatin combination, at 0.05 µM",-6.61%
same,inhibition,[11]; at 0.5 µM,-11.6% (inactive)
same,inhibition,[11]; [29],-16.8%
same,inhibition,[11]; [30],-39.1%
same,inhibition,[12]; at 0.5 µM,-25% (inactive)
same,inhibition,"[12]; measured here: BGB combination, at 0.5 µM",-28.5%
same,inhibition,"[12]; measured here: BGB combination, at 5 µM",-0.266%
same,inhibition,"[12]; measured here: cisplatin combination, at 0.5 µM",-29.7%
same,inhibition,"[12]; measured here: cisplatin combination, at 5 µM",-3.36%
same,inhibition,"[13]; BGB combination, concentration series, at 5 µM",53.9%
same,inhibition,[13]; at 0.5 µM,6.07% (inactive)
same,inhibition,"[13]; cisplatin combination, concentration series, at 5 µM",99.8%
same,inhibition,[14]; at 0.5 µM,-4.16% (inactive)
same,inhibition,"[14]; measured here: combo with BGB IC20, at 0.5 µM",-12.4%
same,inhibition,"[14]; measured here: combo with cisplatin IC20, at 0.5 µM",-5.44%
same,inhibition,[15]; at 0.5 µM,-28.9% (inactive)
same,inhibition,"[15]; cisplatin combination, at 0.5 µM",-2.27%
same,inhibition,"[15]; cisplatin combination, at 5 µM",60.4%
same,inhibition,"[15]; measured here: BGB IC40 combination 0.05 uM, at 0.05 µM",-35.6%
same,inhibition,"[15]; single agent, at 5 µM",4.04%
same,inhibition,[16]; at 0.5 µM,-2.14% (inactive)
same,inhibition,"[16]; cisplatin combo, at 5 µM",20.5%
same,inhibition,"[16]; measured here: BGB IC40 combination, at 0.05 µM",-35.7%
same,inhibition,[16]; [29],7.95%
same,inhibition,"[16]; single agent, at 5 µM",19.4%
same,inhibition,[17]; at 0.5 µM,0.16% (inactive)
same,inhibition,[17]; [27],-15%
same,inhibition,[17]; [28],5.66%
same,inhibition,"[17]; single agent, at 0.05 µM",-4.01%
same,inhibition,"[17]; single agent, at 5 µM",26.5%
O=C1NCCN1c1ncc([N+](=O)[O-])s1,survival,[18],3.92 (inactive)
same,parasite load remaining,[19],95% (inactive) and 83.2% (inactive)
same,viability,[19],122% and 79.5%
same,fold change,[1]; [20],0.899 (inactive)
same,fold change,[1]; [21],1.68
same,cell count,[1]; [22],8920
same,cell count,[1]; [23],9920
same,z-score,[2]; [24],0.58 (inactive)
same,z-score,[2]; [25],-0.169
Cc1cc(C(=O)NNCc2ccccc2)no1,survival,[18],3.33 (inactive)
same,parasite load remaining,[19],129% (inactive)
same,viability,[19],100%
same,fold change,[1]; [20],0.777 (inactive)
same,fold change,[1]; [21],1.27
same,cell count,[1]; [22],8090
same,cell count,[1]; [23],10400
same,z-score,[2]; [24],0.697 (inactive)
same,z-score,[2]; [25],0.109
